Test results taken from PubChem BioAssay (NCI).
The panel holds about 83,000 compounds, 20% with a hit somewhere; the sample as a whole holds those more often.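 Activity criterion: percent growth below 10, measured after cells in 96-well plates were exposed to a single compound concentration for 48 hours.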 A number with no mark means an inactive call. Calls of active or inactive are those of the source.

Columns and labels:
Assay in all cases: NCI-60 one-dose screen, 48 h (100 = growth as untreated, 0 = no growth, -100 = all killed)
Conditions in all cases: 10 µM
DU-145 prostate = tested on: DU-145 prostate
MALME-3M melanoma = tested on: MALME-3M melanoma
MDA-MB-231 breast = tested on: MDA-MB-231 breast
RXF 393 renal = tested on: RXF 393 renal
SF-268 CNS = tested on: SF-268 CNS
SF-295 CNS = tested on: SF-295 CNS
SF-539 CNS = tested on: SF-539 CNS
UACC-257 melanoma = tested on: UACC-257 melanoma
M14 melanoma = tested on: M14 melanoma
HCT-15 colon = tested on: HCT-15 colon
HT29 colon = tested on: HT29 colon
SNB-75 CNS = tested on: SNB-75 CNS
SNB-19 CNS = tested on: SNB-19 CNS
U251 CNS = tested on: U251 CNS
PC-3 prostate = tested on: PC-3 prostate
SK-MEL-5 melanoma = tested on: SK-MEL-5 melanoma
UACC-62 melanoma = tested on: UACC-62 melanoma
LOX IMVI melanoma = tested on: LOX IMVI melanoma
SK-MEL-28 melanoma = tested on: SK-MEL-28 melanoma
K-562 leukemia = tested on: K-562 leukemia

SMILES	growth (DU-145 prostate)	growth (MALME-3M melanoma)	growth (MDA-MB-231 breast)	growth (RXF 393 renal)	growth (SF-268 CNS)	growth (SF-295 CNS)	growth (SF-539 CNS)	growth (UACC-257 melanoma)	growth (M14 melanoma)	growth (HCT-15 colon)	growth (HT29 colon)	growth (SNB-75 CNS)	growth (SNB-19 CNS)	growth (U251 CNS)	growth (PC-3 prostate)	growth (SK-MEL-5 melanoma)	growth (UACC-62 melanoma)	growth (LOX IMVI melanoma)	growth (SK-MEL-28 melanoma)	growth (K-562 leukemia) [%]
C=C1CCC2(C#N)[C@H]3[C@H](CC[C@@H]2C)[C@@H](C)C[C@@H](CC(C)(C)NC(=O)CN2CCC2=O)[C@H]13 (stereo partly specified)	89.5%	83.2%	47.6%	55.5%	63.3%	60.5%	47%	80.8%	54.9%	47.3%	75.6%	57.4%	40.2%	33.6%	17.8%	27.4%	48.5%	54.2%	73.9%	
O=C1Cc2cc(CCN3CCN(c4nsc5ccccc45)CC3)c(Cl)cc2N1	95.4%	94.2%	89.5%	91.7%	92.9%	91.9%	105%	86.3%	105%	85.1%	90.1%	78.8%	94.1%	94.7%	72.3%	92%	84.8%	96.8%	90.3%	
COc1ccc2nc3cc(Cl)ccc3c(Nc3cc(CN4CCCC4)c(O)c(CN4CCCC4)c3)c2n1	18.2%	-73.6% (active)	-21.6% (active)	-68.9% (active)	-25.1% (active)	-26.8% (active)	-21.6% (active)	-87.3% (active)	-82.5% (active)	5.6% (active)	1.23% (active)	-64.4% (active)	14.5%	10.4%	6.93% (active)	-96.1% (active)	-23.4% (active)	-8.24% (active)	-21.8% (active)	
CCC1NC(=O)c2cc(S(N)(=O)=O)c(Cl)cc2N1 (stereo unspecified)	124%	118%	109%	115%	115%	93%	115%	104%	110%	109%	109%	105%	105%	96.3%	93.6%	104%	103%	99.9%	121%	
CN1CCN(c2cc3c(cc2F)c(=O)c(C(=O)O)cn3-c2ccc(F)cc2)CC1	118%	96.3%	109%	116%	93.2%	99.8%	99.7%	105%	93%	99.2%	91.2%	55.2%	98.2%	106%	90.4%	95.5%	90.2%	84.7%	105%	
Cc1cc(CC(C)CC(C)(C)C)n(O)c(=O)c1 (stereo unspecified) (tested in a mixture with another compound)	19.5%	8.49% (active)	38.3%	42.1%	14.4%	6.87% (active)	6.73% (active)	-1.79% (active)	-35.9% (active)	23.8%	53.2%	16.7%	26%	17.8%	33.9%	-1.17% (active)	-8.65% (active)	7.96% (active)	25.1%	
CCc1cc(Cl)c(OC)c(C(=O)NCC2CCCN2CC)c1O (stereo unspecified)	102%	108%	50.6%	73%	98.2%	85%	103%	87.7%	103%	91.8%	89.5%	67.1%	91.2%	83.8%	73.7%	83.4%	97%	90.6%	109%	
C[N+]1(CCCCC[N+]2(C)CCCC2)CCCC1	93.2%	90%	89.5%	122%	97.1%	123%	93.7%	102%	98.5%	103%	102%	110%	96.8%	108%	86.3%	103%	102%	105%	105%	
OC[C@H]1OC([S-])[C@H](O)[C@@H](O)[C@@H]1O.[Au+] (stereo partly specified)	111%	137%	70%	93.2%	88.2%	113%	84.3%	90%	81.6%	87.8%	83.8%	98.8%	101%	61.7%	77.8%	68.5%	63.3%	50.3%	68.9%	
CC1/C=C/C=C/C=C/C=C/C=C/C=C/C=C/C(O[C@@H]2O[C@H](C)[C@H](O)[C@@H](O)[C@@H]2N)CC(O)C(C(=O)O)C(O)CC(=O)CC(O)CC(O)CC(O)CC(=O)CCCC(=O)CC(=O)OC1C(C)CC(C)C(O)CC(=O)c1ccc(N)cc1 (stereo partly specified)	-98.7% (active)	-92.5% (active)	-94.8% (active)	-90.9% (active)	-95.8% (active)	-95.3% (active)	-71.4% (active)	-99.7% (active)	-88.7% (active)	-95.5% (active)	-76.7% (active)	-96.6% (active)	-99% (active)	-100% (active)	-95.7% (active)	-99% (active)	-98.7% (active)	-96.9% (active)	-94.3% (active)	
COc1ccc(Cc2cnc(N)nc2N)cc1OC	114%	113%	95.3%	105%	106%	96.2%	107%	100%	108%	101%	99%	79.4%	100%	97.1%	88.6%	101%	96.9%	97%	119%	
CC(=O)/C(=C/c1ccc(Br)cc1)C(=O)c1ccccc1	81.6%		77.4%		67.4%	88.9%	96.7%	78.3%	69.9%	46.6%	76.6%	84.5%	90.6%	66.9%	80.6%	66.3%		-61.9% (active)	100%	30.7
CCCCc1oc2ccccc2c1C(=O)c1cc(I)c(OCCN(CC)CC)c(I)c1	34.1%	-72.6% (active)	-79.8% (active)	-70.3% (active)	30.8%	-66.7% (active)	-19% (active)	-61% (active)	-75.3% (active)	-50.5% (active)	-61.2% (active)	12.5%	-60.6% (active)	-86.3% (active)	-8.07% (active)	-100% (active)	-86.8% (active)	-88.7% (active)	-87.8% (active)	
OC(CNc1ccnc2cc(Cl)ccc12)CNC1CCCCC1 (stereo unspecified)	91.6%	101%	54.4%	33.5%	89.8%	83.5%	63.1%	-37.5% (active)	-15.6% (active)	75.6%	31.3%	87.4%	100%	63.1%	69.4%	15.3%	61.4%	73%	23.3%	
CCCCC(CC)CN=C(N)NC(N)=NCCCCCCN=C(N)NC(N)=NCC(CC)CCCC (stereo unspecified)	-98.1% (active)	-73% (active)	-84.6% (active)	-43.5% (active)	-82.8% (active)	-84.8% (active)	-76.9% (active)	-47.1% (active)	-65.1% (active)	7.37% (active)	-82.8% (active)	-72.5% (active)	-87.2% (active)	-89.8% (active)	-69.7% (active)	-89.8% (active)	-58% (active)	-80.8% (active)	-79.6% (active)	
CC(=O)O[C@@]12CO[C@@H]1C[C@H](O)[C@@]1(C)C(=O)[C@H](O)C3=C(C)[C@@H](OC(=O)[C@H](O)[C@@H](NC(=O)OC(C)(C)C)c4ccccc4)C[C@@](O)([C@@H](OC(=O)c4ccccc4)C12)C3(C)C (stereo partly specified)	-10.4% (active)	76.5%	45.5%	23.7%	51.8%	-23% (active)	23%	74%	36%	16.5%	6.02% (active)	-2.3% (active)	37.8%	24.2%	31.7%	28.6%		44.6%	77.9%	
